Laboratory results as given in PubChem BioAssay (NCATS).
Results filed as inconclusive are left out. Calls of active or inactive are those of the source. Calls follow the shape of the dose curve; as a rule, active = well fitted curve in the direction sought with a large enough effect; inconclusive = small, poorly fitted or top-dose-only effect, or another doubt; inactive = no such curve, though single readings can be large; an effect the other way counts as inactive or inconclusive.

How the values were obtained:
[1] = P-glycoprotein substrates identified in KB-8-5-11 adenocarcinoma cell line, qHTS therapeutic library screen (AID 1346987); also: nearly all actives have a fitted effect of over 65% in size
In short: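 Compounds are pinned in dose-response onto KB-8-5-11 cells (500 cells/well, colchicine-free medium) and left 72 h at 37 degree C. CellTiter-Glo luminescence then yields AC50 values.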

[2] = Primary qHTS for inhibitors of nuclear receptor binding SET domain protein 2 (NSD2) in an isogenic RCH-ACV NSD2 p.E1099K mutant (9B) (AID 1645876); also: nearly all actives have a fitted effect of over 70% in size
[3] = Primary qHTS for inhibitors of nuclear receptor binding SET domain protein 2 (NSD2) in an RCH-ACV wild type WT cells (2C) (AID 1645877); also: nearly all actives have a fitted effect of over 70% in size
[4] = molecular target: Glutathione peroxidase 1 (Homo sapiens) (UniProt P07203); assay: Primary qHTS Assay for Inhibitors of Recombinant Selenoprotein Glutathione Peroxidase 1 (GPX1) (AID 1845191); also: nearly all actives have a fitted effect of over 65% in size
In short: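 NADPH consumption tracked by fluorescence at 340/450 nm between t=0 and t=15 min, room temperature. Final mix: 10 nM GPX1, 100 nM glutathione reductase, 1 mM GSH, 0.5 mM NADPH, 0.5 mM cumene hydroperoxide, 0.01% BSA; 30 min compound–enzyme preincubation.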

[5] = molecular target: Phospholipid hydroperoxide glutathione peroxidase GPX4 (Homo sapiens) (UniProt P36969); assay: Primary qHTS Assay for Inhibitors of Recombinant Selenoprotein Glutathione Peroxidase 4 (GPX4) (AID 1845192); also: % is scaled to controls: 0 for no effect and ±100 for the full control effect; nearly all actives have a fitted effect of over 65% in size
In short: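 NADPH consumption followed by fluorescence at 340/450 nm, t=0 and after 15 min at room temperature. Reaction started with cumene hydroperoxide (0.5 mM final) after 30 min compound–GPX4 preincubation; final 200 nM GPX4, 100 nM GR, 1 mM GSH, 0.5 mM NADPH.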

[6] = molecular target: Luciferin 4-monooxygenase (Photinus pyralis) (UniProt P08659); assay: Primary firefly luciferase (FLuc) qHTS assay for identification of artifact compounds. (AID 1845220); conditions: outcome: dose series up to 54.1 µM unless noted; also: nearly all actives have a fitted effect of over 60% in size
In short: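 FLuc 10 nM; luciferin 10 uM; ATP 10 uM; Tris-acetate pH 7.6, Mg-acetate 10 mM; 15 min RT preincubation; 5 min reaction; luminescence.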

[7] = system: Nanoluciferase (engineered Oplophorus gracilirostris luciferase); assay: Primary Nanoluciferase (NLuc) qHTS assay for identification of artifact compounds. (AID 1845222);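 also: NLuc secreted into diluted conditioned medium of S16 cells; 0% = DMSO and -100% = no enzyme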
In short: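 NLuc from S16 cell medium (1:55) plus test compounds, 15 min, room temperature. Luminescence after Nano-Glo (1:100) addition, 5 min.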

CRL-7250 = normal cell line; assay: Cytotoxic Profiling of Annotated Libraries Using Quantitative High-Throughput Screening (AID 1296008); conditions: Five cell lines viability, CellTiter-Glo ATP luminescence, 48-72 h; max response: active compounds read low; also: nearly all actives have a fitted effect of over 60% in size; as to max response: % is scaled to controls: 0 for no effect and ±100 for the full control effect
In short: (§1)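 Cytotoxicity was measured as CellTiter-Glo ATP luminescence, read after 10 min at room temperature. Compound treatment of the cells lasted 48 or 72 hr at 37 degrees Celsius in a qHTS format.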

HEK293 = assay: as above; conditions: Five cell lines viability, CellTiter-Glo ATP luminescence, 48-72 h; max response: active compounds read low
In short: as §1

HaCat = assay: as above; conditions: Five cell lines viability, CellTiter-Glo ATP luminescence, 48-72 h; max response: active compounds read low
In short: as §1

NIH3T3 = assay: as above; conditions: Five cell lines viability, CellTiter-Glo ATP luminescence, 48-72 h; max response: active compounds read low
In short: as §1

C33A = assay: Primary qHTS to identify gynecologic anti-cancer compounds using libraries of approved drugs and bioactive compounds (AID 1345084); conditions: Gynecologic cancer cell panel viability, ATPlite luminescence, 48 h; series mostly up to 57.5 µM; also: % is scaled to controls: 0 for no effect and ±100 for the full control effect; nearly all actives have a fitted effect of over 55% in size
In short: (§2)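 ATP-based viability (ATPlite), 1,000 cells/well, 16 h pre-incubation, 48 h compound at 37 C, 5% CO2, 15 min RT before read.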

CASKI = assay: as above; conditions: Gynecologic cancer cell panel viability, ATPlite luminescence, 48 h; series mostly up to 57.5 µM
In short: as §2

Es-2 = assay: as above; conditions: Gynecologic cancer cell panel viability, ATPlite luminescence, 48 h; series mostly up to 57.5 µM
In short: as §2

HeLa = assay: as above; conditions: Gynecologic cancer cell panel viability, ATPlite luminescence, 48 h; series mostly up to 57.5 µM
In short: as §2

Hek293T = assay: as above; conditions: Gynecologic cancer cell panel viability, ATPlite luminescence, 48 h, control line for the selectivity index; series mostly up to 57.5 µM
In short: as §2

OV90 = assay: as above; conditions: Gynecologic cancer cell panel viability, ATPlite luminescence, 48 h; series mostly up to 57.5 µM
In short: as §2

PA-1 = assay: as above; conditions: Gynecologic cancer cell panel viability, ATPlite luminescence, 48 h; series mostly up to 57.5 µM
In short: as §2

Tov-21-G = assay: as above; conditions: Gynecologic cancer cell panel viability, ATPlite luminescence, 48 h; series mostly up to 57.5 µM
In short: as §2

Tov112D = assay: as above; conditions: Gynecologic cancer cell panel viability, ATPlite luminescence, 48 h; series mostly up to 57.5 µM
In short: as §2

Phospholipid hydroperoxide glutathione peroxidase GPX4 (Homo sapiens), sequence (P36969 whole entry, looked up): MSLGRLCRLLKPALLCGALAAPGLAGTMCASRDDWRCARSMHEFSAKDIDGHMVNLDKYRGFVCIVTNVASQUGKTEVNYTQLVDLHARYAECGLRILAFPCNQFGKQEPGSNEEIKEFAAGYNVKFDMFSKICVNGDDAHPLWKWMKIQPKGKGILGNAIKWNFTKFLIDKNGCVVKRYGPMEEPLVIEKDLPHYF
Glutathione peroxidase 1 (Homo sapiens), sequence (P07203 whole entry, looked up): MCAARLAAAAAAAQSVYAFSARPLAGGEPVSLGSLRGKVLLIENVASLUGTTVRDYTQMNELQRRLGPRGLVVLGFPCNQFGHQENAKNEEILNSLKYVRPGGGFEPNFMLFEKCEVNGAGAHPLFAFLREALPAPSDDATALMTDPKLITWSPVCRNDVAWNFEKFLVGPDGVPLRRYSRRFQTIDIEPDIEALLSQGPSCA

C/C=C1/CN2CC[C@]34C(=Nc5ccc(OC)cc53)C2C[C@@H]1C4(CO)C(=O)OC (stereo partly specified)
inactive: Potency [1] | Potency [2] | Potency [3] | Potency [4] | Potency [5] | outcome [6] | Potency [7] | max response (CRL-7250) 0.729% | max response (HEK293) 4.62% | outcome (HaCat) | max response (NIH3T3) 4.25% | Potency (C33A) | Potency (CASKI) | Potency (Es-2) | Potency (HeLa) | Potency (Hek293T) | Potency (OV90) | Potency (PA-1) | Potency (Tov-21-G) | Potency (Tov112D)

COCC(C(=O)OC1CC2CCC(C1)N2C)c1ccccc1 (stereo unspecified)
inactive: Potency [1] | Potency [2] | Potency [3] | Potency [4] | Potency [5] | Potency [7] | max response (CRL-7250) -5.38% | max response (HEK293) -0.619% | outcome (HaCat) | max response (NIH3T3) 3.79% | Potency (C33A) | Potency (CASKI) | Potency (Es-2) | Potency (HeLa) | Potency (Hek293T) | Potency (OV90) | Potency (PA-1) | Potency (Tov-21-G) | Potency (Tov112D)

COc1ccsc1CNCC[C@@]1(c2ccccn2)CCOC2(CCCC2)C1
inactive: Potency [1] | Potency [2] | Potency [3] | Potency [4] | Potency [5] | outcome [6] | Potency [7] | max response (CRL-7250) -5.82% | max response (HEK293) -0.102% | max response (HaCat) -8.27% | max response (NIH3T3) -1.76% | Potency (C33A) | Potency (CASKI) | Potency (Es-2) | Potency (HeLa) | Potency (Hek293T) | Potency (OV90) | Potency (PA-1) | Potency (Tov-21-G) | Potency (Tov112D)

C[C@]12CC[C@H]3[C@@H](CCC4=C/C(=N/OCC(=O)O)CC[C@@]43C)[C@@H]1CC[C@@H]2O
inactive: Potency [1] | Potency [2] | Potency [3] | Potency [4] | Potency [5] | outcome [6] | Potency [7] | max response (CRL-7250) -2.05% | max response (HEK293) -5.05% | max response (HaCat) -24.1% | max response (NIH3T3) 3.02% | Potency (C33A) | Potency (CASKI) | Potency (Es-2) | Potency (HeLa) | Potency (Hek293T) | Potency (OV90) | Potency (PA-1) | Potency (Tov-21-G) | Potency (Tov112D)

COC(=O)C1=COC(C)C2CN3CCC4(C(=O)Nc5ccccc54)C3CC12 (stereo unspecified)
inactive: Potency [1] | Potency [2] | Potency [3] | Potency [4] | Potency [5] | outcome [6] | Potency [7] | max response (CRL-7250) -2.61% | max response (HEK293) -24% | max response (HaCat) 2.66% | max response (NIH3T3) -11.4% | Potency (C33A) | Potency (CASKI) | Potency (Es-2) | Potency (HeLa) | Potency (Hek293T) | Potency (OV90) | Potency (PA-1) | Potency (Tov-21-G) | Potency (Tov112D)

CC1(C)C(=O)N(c2ccc(C#N)c(C(F)(F)F)c2)C(=O)N1CCCCO
inactive: Potency [1] | Potency [2] | Potency [3] | Potency [4] | Potency [5] | Potency [7] | max response (CRL-7250) -11% | max response (HEK293) -15.9% | max response (HaCat) -18.8% | max response (NIH3T3) -6.14% | Potency (C33A) | Potency (CASKI) | Potency (Es-2) | Potency (HeLa) | Potency (Hek293T) | Potency (OV90) | Potency (PA-1) | Potency (Tov-21-G) | Potency (Tov112D)

C#CCO[C@H]1CN2CCC1CC2
inactive: Potency [1] | Potency [2] | Potency [3] | Potency [4] | Potency [5] | outcome [6] | Potency [7] | max response (CRL-7250) -0.287% | max response (HEK293) -18.5% | max response (HaCat) 2.85% | max response (NIH3T3) 2.27% | Potency (C33A) | Potency (CASKI) | Potency (Es-2) | Potency (HeLa) | Potency (Hek293T) | Potency (OV90) | Potency (PA-1) | Potency (Tov-21-G) | Potency (Tov112D)

Cc1c(Cl)c(OCC(=O)N2CCN(C)CC2)nc2sc(C(=O)NC3CC3)c(N)c12
inactive: Potency [1] | Potency [2] | Potency [3] | Potency [4] | Potency [5] | outcome [6] | Potency [7] | max response (CRL-7250) -0.463% | max response (HEK293) -7.33% | max response (HaCat) -0.624% | max response (NIH3T3) 0.637% | Potency (C33A) | Potency (CASKI) | Potency (Es-2) | Potency (HeLa) | Potency (Hek293T) | Potency (OV90) | Potency (PA-1) | Potency (Tov-21-G) | Potency (Tov112D)

C/C=C(/C)C1C=CC2CC(C)CC(C)C2C1/C(O)=C1\C(=O)NC(CC(C)(O)C(=O)O)C1=O (stereo unspecified)
inactive: Potency [1] | Potency [2] | Potency [3] | Potency [4] | Potency [5] | Potency [7] | outcome (CRL-7250) | max response (HEK293) -1.39% | max response (HaCat) -6.03% | max response (NIH3T3) 1.49% | Potency (C33A) | Potency (CASKI) | Potency (Es-2) | Potency (HeLa) | Potency (Hek293T) | Potency (OV90) | Potency (PA-1) | Potency (Tov-21-G) | Potency (Tov112D)

CCC(C)/C=C(C)/C=C/C1=CC2=C(Cl)C(=O)C(C)(OC(C)=O)C(=O)C2=CO1 (stereo unspecified)
inactive: Potency [1] | Potency [2] | Potency [4] | Potency [5] | outcome [6] | Potency [7] | max response (CRL-7250) -20% | max response (HEK293) -69.1% | max response (HaCat) -66.3% | max response (NIH3T3) -56.4% | Potency (C33A) | Potency (CASKI) | Potency (Es-2) | Potency (HeLa) | Potency (Hek293T) | Potency (OV90) | Potency (PA-1) | Potency (Tov-21-G) | Potency (Tov112D)
